# Only some compounds are listed: those with a hit (about 1.8% of all), similar ones and a draw of the others.
# VDR inhibitor – Inhibitors of the vitamin D receptor (VDR): qHTS; Vitamin D3 receptor (Homo sapiens), P11473; VDR-SRC2-3 peptide fluorescence polarization, 2 h; Potency, µM, for inactives: max response, negative = inhibition, actives largely listed as inhibitors; 0.93% of 400,000 active; AID 504847, 2011; also: % is scaled to controls: 0 for no effect and ±100 for the full control effect
#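 Two reagent solutions held at 4 deg C in the dark were dispensed, compounds pinned at 23 nl, and the mixture incubated 2 h at room temperature. Read-out: fluorescence polarization of VDR–SRC2-3 peptide binding.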
# Vif-A3G inh – qHTS for Inhibitors of Vif-A3G Interactions: qHTS; DNA dC->dU-editing enzyme APOBEC-3G (Homo sapiens), Q9HC16; HeLa A3G-eYFP + Vif (tagged APOBEC3G with the HIV-1 protein that degrades it), YFP fluorescence, overnight; Potency, µM (top dose mostly 46.1 µM), for the others: top-dose activity, negative = active, actives largely listed as inhibitors; 0.076% of 410,000 active; also: % is scaled to controls: 0 for no effect and ±100 for the full control effect; nearly all actives have a fitted effect of over 60% in size
# Target sequence (Q9HC16 whole entry, looked up): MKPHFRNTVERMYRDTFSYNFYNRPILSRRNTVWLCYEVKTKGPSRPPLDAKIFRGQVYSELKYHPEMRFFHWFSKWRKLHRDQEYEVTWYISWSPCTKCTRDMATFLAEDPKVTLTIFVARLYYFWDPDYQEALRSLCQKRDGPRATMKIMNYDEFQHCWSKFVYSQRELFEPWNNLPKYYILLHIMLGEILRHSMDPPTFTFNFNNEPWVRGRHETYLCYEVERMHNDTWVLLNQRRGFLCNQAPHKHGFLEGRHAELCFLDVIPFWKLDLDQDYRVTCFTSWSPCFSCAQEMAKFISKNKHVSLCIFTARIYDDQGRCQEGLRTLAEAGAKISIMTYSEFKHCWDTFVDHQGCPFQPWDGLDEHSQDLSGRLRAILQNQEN
#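 HeLa cells stably expressing Vif and C-terminally eYFP-tagged A3G, seeded overnight at 37 deg C, then exposed to compound by pintool overnight at 37 deg C. Rise in yellow fluorescence (Ex 488/Em 500-530, Acumen) marks blocked Vif-driven A3G degradation.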
# TrxR1 substrate – qHTS Assay for Substrates of Mammalian Selenoprotein Thioredoxin Reductase 1 (TrxR1): qHTS; 0.01% of 390,000 active; AID 588456, 2011; purified TrxR1 substrate turnover, NADPH consumption readout; Potency, µM (titrated, usually from 114 µM), for inactives: top-dose activity change, negative = substrate turnover; also: % is scaled to controls: 0 for no effect and ±100 for the full control effect; nearly all actives have a fitted effect of over 50% in size
#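 Rat TrxR1, dispensed at 90 nM, was prereduced with 400 uM NADPH (final) for 5 min at ~22 deg C, then incubated with compound 15 min before 400 uM selenite. A first-read NADPH fluorescence drop versus no-compound background flagged substrates.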
# rTrxR1 inhibitor – qHTS Assay for Inhibitors of Mammalian Selenoprotein Thioredoxin Reductase 1 (TrxR1): qHTS. Thioredoxin reductase 1, cytoplasmic (Rattus norvegicus), O89049. recombinant rTrxR1, NADPH fluorescence consumption, selenite substrate. Potency, µM (highest dose often 114 µM), inactives show at the top dose activity change, negative = inhibition, most hits filed as inhibitors. 1% of 390,000 active. AID 588453, 2011; also: % is scaled to controls: 0 for no effect and ±100 for the full control effect; nearly all actives have a fitted effect of over 65% in size
#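 Rat TrxR1 (90 nM in the dispensed reagent) was pre-reduced with 400 uM NADPH for 5 min at room temperature, then incubated with compound for 15 min. After 400 uM selenite was added, NADPH fluorescence (Ex 340/Em 450 nm) was followed for 8 min.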
# Vif-A3F inh – qHTS for Inhibitors of Vif-A3F Interactions: qHTS | HeLa A3F-eYFP + Vif (tagged APOBEC3F with the HIV-1 protein that degrades it), YFP fluorescence increase | Potency, µM (top dose mostly 46.1 µM), for the others: at the highest dose activity, negative = active | 0.2% of 390,000 active; also: % of control where 0% means no effect; nearly all actives have a fitted effect of over 65% in size
#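 HeLa cells stably expressing A3F-eYFP plus Vif, plated and incubated overnight at 37 deg C, then exposed to compounds overnight at 37 deg C. Blocked degradation read as raised yellow fluorescence (Ex 488/Em 500-530).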
# Active calls of the source: *; ? = inconclusive; . = no result given; ! = not confirmed by another sample; [ ] = another dose, or the depositor's remark. Calls follow the shape of the dose curve; as a rule, active = well fitted curve in the direction sought with a large enough effect; inconclusive = small, poorly fitted or top-dose-only effect, or another doubt; inactive = no such curve, though single readings can be large; an effect the other way counts as inactive or inconclusive. Potency is read from the fitted curve at half-maximal effect.
SMILES,VDR inhibitor,Vif-A3G inh,TrxR1 substrate,rTrxR1 inhibitor,Vif-A3F inh
C[C@]12CC[C@@H]3c4cc(O)c(O)cc4CC[C@H]3[C@@H]1CC[C@@H]2O,-17%,?,1%,?,-6%
CC(=O)C(O)C(c1ccccc1)c1c(O)c2ccccc2oc1=O (configuration not stated),4%,.,.,.,.
Cc1ccc(C)c(N2CCN(c3nc4ccc(Cl)cc4n4cnnc34)CC2)c1,3%,.,30%,11%,.
C=CCN1C(=O)/C(=C\c2ccc(N3CCOCC3)o2)C(=O)NC1=S,-20%,-14%,-18%,-27%,?
C=CCN1C(=O)NC(=O)/C(=C/c2ccc(OC)c(COc3ccc(NC(C)=O)cc3)c2)C1=O,79µM*,?,-3%,?,9%
CC1OC(=O)C(C(C)C)NC(=O)C(C(C)C)OC(=O)C(C(C)C)NC(=O)C(C)OC(=O)C(C(C)C)NC(=O)C(C(C)C)OC(=O)C(C(C)C)NC(=O)C(C)OC(=O)C(C(C)C)NC(=O)C(C(C)C)OC(=O)C(C(C)C)NC1=O (configuration not stated),6%,.,.,.,.
CCN(CC)C(=O)Cn1cc(/C=C2\C(=O)NC(=O)N(c3ccccc3F)C2=O)c2ccccc21,79µM*,-26%,7%[57.1 µM],-56%,7%
O=C(Nc1ccc2nc(SCC(=O)N3CCOCC3)sc2c1)c1ccc(Cl)cc1,1%,-19%,9%,41%,-16%
COc1cccc(OC)c1-c1nn2c(-c3n[nH]c4c3CCC4)nnc2s1,-19%,?,3%,-4%,.
CSc1ccc(C(=O)C2CCCN(Cc3cc4ccccc4[nH]3)C2)cc1 (configuration not stated),89µM*,1%,5%[57.1 µM],8%[57.1 µM],-18%
C=C1C(=O)[C@@]23C[C@H]4[C@@H]5[C@@]6(C)CCC[C@@]57[C@@H]2[C@@H](O)[C@@H]1C[C@H]3[C@H]7N4C6,2%,-1%,1%,22µM*,-5%
CCCCCCCCc1ccc(O)cc1,-7%,-1%,-1%,16%,-3%
CCCCNC(=O)c1c(N)n(CCCOC)c2nc3ccccc3nc12,50µM*,-6%,108%[57.1 µM],13%[57.1 µM],-2%
CC(=O)OCC1=C[C@H]2[C@@H]3C(C)(C)[C@]3(OC(=O)Cc3ccccc3)C[C@@H](C)[C@]2(O)[C@@H]2C=C(C)C(=O)[C@@]2(O)C1,-2%,.,.,.,.
CCCN1CCCC2Cc3nc(N)ncc3CC21 (configuration not stated),-1%,.,.,.,.
O=C1NC(=O)C(=Cc2ccc(N3CCOCC3)cc2)C(=O)N1,26%,10%,-3%,?,-3%
c1ccc2c(c1)c1cccc3ccc4cccc2c4c31,6%,2%,152%,51%,7%
CC(C)c1ccc(Cc2cn3cc(-c4cc5ccccc5oc4=O)nc3s2)cc1,-10%,-38%,17%,15%,?
CCCCCCn1c(O)c(C=NCCN2CCOCC2)c(=O)[nH]c1=O,-4%,2%,0%,15%,-5%
COC(=O)CCCc1[se]c2ccccc2c1I,0%,.,.,.,.
CN1CC[C@@]2(CCCN(C(=O)c3csnn3)C2)C1,45µM*,.,.,.,.
CC[C@@H](CO)NC(=O)[C@@H]1C=C2c3cccc4c3c(cn4C)C[C@H]2N(C)C1,28µM*!,2%,11%[57.1 µM],46%,0%
COC(=O)[C@H]1[C@H]2C[C@@H]3c4[nH]c5cc(OC)ccc5c4CCN3C[C@H]2C[C@@H](OC(=O)/C=C/c2cc(OC)c(OC)c(OC)c2)[C@@H]1OC,36%,-4%,9%,3%,?
c1ccc(Nc2ccc(Nc3ccccc3)cc2)cc1,-17%,-2%,3%,-11%,-1%
COc1cc(C=C2C(=O)NC(=O)NC2=O)cc(OC)c1OC,?,-5%,4%[0.0914 µM],?,-2%
SMILES,VDR inhibitor,Vif-A3G inh,TrxR1 substrate,rTrxR1 inhibitor,Vif-A3F inh
CCCCCn1c(NC(=O)c2ccco2)c(C(=O)OCC)c2nc3ccccc3nc21,5µM*,11µM*,58%,?,?
CCOC(=O)N1CCCN(/[N+]([O-])=N/Oc2ccc([N+](=O)[O-])cc2[N+](=O)[O-])CC1,?,-9%,-11%,16µM*,.
C[C@@H]([C@@H](O)c1ccccc1)N(C)C(=O)Cc1ccccc1,4%,0%,4%,14%,6%
Cn1c(O)c(/C=N/NC(=O)c2ccncc2)c(=O)[nH]c1=S,-28%,-5%,-5%,-16%,-5%
CN(C)c1ccc(/C=C2/C(=O)NC(=O)N(CCc3ccc(F)cc3)C2=O)cc1,?,2%,-7%,?,6%
CC(C)C[C@H]1C(=O)N2CCC[C@H]2[C@]2(O)O[C@](NC(=O)[C@@H]3C=C4c5cccc6[nH]c(Br)c(c56)C[C@H]4N(C)C3)(C(C)C)C(=O)N12,28µM*!,.,-4%[57.1 µM],?,.
CCOc1ccc(C=C2C(=O)NC(=S)NC2=O)cc1OCC,28µM*,-1%,8%[57.1 µM],8.9µM*,-23%
CCCCCC1CC(CC#CCN2CCOCC2)C(=O)O1 (configuration not stated),-14%,-5%,-3%,45µM*,6%
CCC(=O)OC1CCC2C3CCC4CC(=O)C=CC4(C)C3CCC12C (configuration not stated),50µM*,-3%,-5%[57.1 µM],11%,-16%
O=C1NC(=O)N(c2ccc(Cl)cc2)C(=O)/C1=C\c1ccc(Sc2nc3ccccc3[nH]2)o1,-23%,-27%,8%[57.1 µM],13µM*,?
C=C1[C@@H](C)[C@H]2[C@H](Cc3ccccc3)NC(=O)[C@]23OC(=O)/C=C/[C@H](O)CCC[C@@H](C)C/C=C/[C@H]3[C@@H]1O,1%,-9%,4%,50µM*!,1%
O=C(Oc1ccc(Cl)cc1)N1CCOCC1,79µM*,0%,9%,11%[57.1 µM],-5%
COCCCNC(=O)c1c(NC(=O)c2ccco2)n(Cc2ccccc2)c2nc3ccccc3nc12,45µM*,?,152%,?,.
CCCCC/C=C\C=C\[C@H](CCCCCCCC(=O)O)OO,-1%,.,.,.,.
CCC1/C=C/C=CCC(C)C(O)[C@@](C)(O)C(=O)C(C)C(O)C(C)C(=O)C(C)C(O)C(C)C=CC(=O)O[C@H]2C(C)C(CC1)O[C@]1(CCC(C)C(CC(C)O)O1)C2C (some centres not stated),-14%,.,.,.,.
O=C1NC(=O)N(c2ccccc2)C(=O)/C1=C/C=C/c1ccco1,20µM*,?,-1%,?,-18%
NC(N)=NCCCCCCCCCCN=C(N)N,-8%,.,.,.,.
C[C@@H]1O[C@@H](O[C@@H]2C=C3CC[C@@H]4[C@@H](CC[C@]5(C)[C@H](c6ccc(=O)oc6)CC[C@@]45O)[C@@]3(C)CC2)[C@H](O)[C@H](O)[C@H]1O,.,-9%,4%,9%,.
O=C(NC(O)C(Cl)(Cl)Cl)NC(O)C(Cl)(Cl)Cl (configuration not stated),2%,.,.,.,.
CC(=O)N1CCN(c2ccc(OC[C@@H]3CO[C@@](Cn4ccnc4)(c4ccc(Cl)cc4Cl)O3)cc2)CC1,12%,0%,-5%,9%,.
CCn1c(O)c(/C=N/NC(=O)c2ccncc2)c(=O)n(CC)c1=S,-5%,?,-3%,?,7.9µM*
Cc1ccccc1-n1c(/C=C/c2ccc(N(C)C)cc2)nc2ccccc2c1=O,-18%,3.2µM*,-10%,9%,?
CN1CCCC2(CCN(C(=O)Oc3ccccc3)CC2)C1,-1%,.,.,.,.
COC(=O)COc1ccc(C[C@@H](C)NC[C@H](O)c2cccc(Cl)c2)cc1,5%,.,.,.,.
